Assays:
Test in all cases: protein-binding microarray (PBM); PBM: ~300 nM protein, 6 mM HEPES pH 7.8, 80 mM KCl, 0.5 mM EDTA, 0.5 mM EGTA, 6% glycerol, 35 ng/ul poly-dIdC, 1% milk, 1 h, room temperature; Ap Aiptasia and Nv Nematostella (sea anemones) / Co Capsaspora / Aq Amphimedon (sponge) / Dm Drosophila / Hu human; RHD is the Rel homology domain; high values mean tight binding
Details in all cases: dsDNA, one strand shown
[1] = molecular target: T1, GST-Ap-NF-kB RHD (Exaiptasia pallida (Aiptasia), UniProt A0A913YAJ5 2-422)
T1 sequence: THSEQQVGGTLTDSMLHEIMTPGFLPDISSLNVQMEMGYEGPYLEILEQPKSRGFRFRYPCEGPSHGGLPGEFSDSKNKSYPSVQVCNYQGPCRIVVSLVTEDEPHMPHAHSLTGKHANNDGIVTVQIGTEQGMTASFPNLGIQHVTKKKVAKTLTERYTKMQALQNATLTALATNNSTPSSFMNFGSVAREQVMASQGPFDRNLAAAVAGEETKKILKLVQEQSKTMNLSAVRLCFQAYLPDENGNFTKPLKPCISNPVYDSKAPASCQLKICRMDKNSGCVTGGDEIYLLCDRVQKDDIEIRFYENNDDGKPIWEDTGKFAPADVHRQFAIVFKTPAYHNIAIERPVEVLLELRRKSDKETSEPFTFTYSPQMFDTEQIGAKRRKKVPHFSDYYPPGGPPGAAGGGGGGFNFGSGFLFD

[2] = molecular target: T2, GST-Nv-NF-kB (Cys allele) (Nematostella vectensis, UniProt E5G601 2-411)
T2 sequence: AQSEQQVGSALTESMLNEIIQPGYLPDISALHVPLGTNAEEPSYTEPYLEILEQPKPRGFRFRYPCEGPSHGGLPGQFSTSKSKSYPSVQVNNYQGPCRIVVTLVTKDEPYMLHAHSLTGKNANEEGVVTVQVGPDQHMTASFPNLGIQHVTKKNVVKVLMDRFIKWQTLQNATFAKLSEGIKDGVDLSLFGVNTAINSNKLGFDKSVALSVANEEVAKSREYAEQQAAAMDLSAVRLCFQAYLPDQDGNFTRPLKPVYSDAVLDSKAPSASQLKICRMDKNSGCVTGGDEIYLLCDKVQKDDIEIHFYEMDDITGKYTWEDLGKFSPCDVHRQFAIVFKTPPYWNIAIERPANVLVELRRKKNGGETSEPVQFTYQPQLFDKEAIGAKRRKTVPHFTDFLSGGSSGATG

[3] = molecular target: T3, GST-Co-NF-kB (Capsaspora owczarzaki, UniProt F1ARL5 200-546)
T3 sequence: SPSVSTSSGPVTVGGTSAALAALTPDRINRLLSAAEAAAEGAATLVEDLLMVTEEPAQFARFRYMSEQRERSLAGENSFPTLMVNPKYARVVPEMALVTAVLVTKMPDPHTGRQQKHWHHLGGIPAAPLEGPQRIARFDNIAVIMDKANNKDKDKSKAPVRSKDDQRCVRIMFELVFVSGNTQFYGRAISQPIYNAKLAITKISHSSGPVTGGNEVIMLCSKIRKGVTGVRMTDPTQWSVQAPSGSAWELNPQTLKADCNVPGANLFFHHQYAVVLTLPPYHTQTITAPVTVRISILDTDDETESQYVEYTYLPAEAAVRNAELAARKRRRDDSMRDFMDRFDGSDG

[4] = molecular target: T4, GST-Dm-Relish (Drosophila melanogaster, UniProt Q94527 99-473)
T4 sequence: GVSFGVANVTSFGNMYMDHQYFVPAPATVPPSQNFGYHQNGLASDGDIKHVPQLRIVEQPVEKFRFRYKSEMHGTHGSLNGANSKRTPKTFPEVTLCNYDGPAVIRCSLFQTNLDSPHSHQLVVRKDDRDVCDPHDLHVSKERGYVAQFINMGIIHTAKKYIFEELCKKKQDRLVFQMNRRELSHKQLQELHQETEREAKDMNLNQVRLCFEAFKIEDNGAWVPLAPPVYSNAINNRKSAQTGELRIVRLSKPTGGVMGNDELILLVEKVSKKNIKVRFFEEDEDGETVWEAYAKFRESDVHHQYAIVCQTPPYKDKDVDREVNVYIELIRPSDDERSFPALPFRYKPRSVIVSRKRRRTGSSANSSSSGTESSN

[5] = molecular target: T5, GST-Aq-NF-kB (Amphimedon queenslandica, UniProt A9Y5G7 2-389)
T5 sequence: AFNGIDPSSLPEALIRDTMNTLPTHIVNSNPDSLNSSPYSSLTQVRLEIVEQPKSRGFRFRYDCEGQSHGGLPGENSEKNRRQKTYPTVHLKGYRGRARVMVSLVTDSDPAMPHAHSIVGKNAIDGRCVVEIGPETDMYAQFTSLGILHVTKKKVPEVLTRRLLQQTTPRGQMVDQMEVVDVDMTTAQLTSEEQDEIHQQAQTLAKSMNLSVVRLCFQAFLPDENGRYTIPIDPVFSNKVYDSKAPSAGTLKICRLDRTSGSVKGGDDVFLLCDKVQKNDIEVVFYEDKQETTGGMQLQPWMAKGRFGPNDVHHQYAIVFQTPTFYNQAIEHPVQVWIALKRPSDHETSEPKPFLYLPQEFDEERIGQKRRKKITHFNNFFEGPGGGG

| Sequence | binding signal [1] [z-score] | binding signal [2] [z-score] | binding signal [3] [z-score] | binding signal [4] [z-score] | binding signal [5] [z-score] |
| --- | --- | --- | --- | --- | --- |
| CCGATTAACATCAGGGAACTTTATGATGTTAATCGGGTCTTGATTCGCTTGACGCTGCTG | 4.27 | 4.23 | 2.81 | 4.83 | 5.17 |
| CCGATTAACATCACGGACTCCCCTGATGTTAATCGGGTCTTGATTCGCTTGACGCTGCTG | 5.18 | 3.32 | 3.37 | 6.19 | 4.33 |
| CCGATTAACATCAAATAAATCCCTGATGTTAATCGGGTCTTGATTCGCTTGACGCTGCTG | 3.07 | 4.02 | 1.92 | 5.66 | 5.06 |
| CCGATTAACATCAAAGGAATCCCTGATGTTAATCGGGTCTTGATTCGCTTGACGCTGCTG | 3.02 | 2.14 | 1.06 | 7.59 | 2.92 |
| CCGATTAACATCAAGTACCCCCCTGATGTTAATCGGGTCTTGATTCGCTTGACGCTGCTG | 5.57 | 3.68 | 4.81 | 4.13 | 3.99 |
| CCGATTAACATCAAAAATCCCTATGATGTTAATCGGGTCTTGATTCGCTTGACGCTGCTG | 5.18 | 5.21 | 1.39 | 6.49 | 5.85 |
| CCGATTAACATCAGGGGAGGTACTGATGTTAATCGGGTCTTGATTCGCTTGACGCTGCTG | 4.21 | 3.43 | 3.96 | 6.44 | 4.35 |
| CCGATTAACATCAGGGAATTGTATGATGTTAATCGGGTCTTGATTCGCTTGACGCTGCTG | 2.85 | 4.78 | 3.1 | 1.21 | 4.7 |
| CCGATTAACATCAAAACAACCCCTGATGTTAATCGGGTCTTGATTCGCTTGACGCTGCTG | 3.57 | 3.44 | 2.54 | 2.68 | 4.83 |
| CCGATTAACATCAGGAGTACCCCTGATGTTAATCGGGTCTTGATTCGCTTGACGCTGCTG | 3.01 | 2.42 | 2.96 | 3.64 | 4.07 |
| CCGATTAACATCACTACTTTCCCTGATGTTAATCGGGTCTTGATTCGCTTGACGCTGCTG | 3.07 | 3.89 | 3.41 | 1.63 | 3.68 |
| CCGATTAACATCAGGCGATTCCCTGATGTTAATCGGGTCTTGATTCGCTTGACGCTGCTG | 1.93 | 2.99 | 1.44 | 2.34 | 3.88 |
| CCGATTAACATCAACCACCCCCTTGATGTTAATCGGGTCTTGATTCGCTTGACGCTGCTG | 3.52 | 3.02 | 2.25 | 2.48 | 3.83 |
| CCGATTAACATCAACGGGAATTCTGATGTTAATCGGGTCTTGATTCGCTTGACGCTGCTG | 4.32 | 5.7 | 3.23 | 4.15 | 4.74 |
| CCGATTAACATCAAAACAGCCCCTGATGTTAATCGGGTCTTGATTCGCTTGACGCTGCTG | 3.58 | 4.9 | 1.71 | 3.31 | 5.54 |
| CCGATTAACATCAGGGAATGCCATGATGTTAATCGGGTCTTGATTCGCTTGACGCTGCTG | 1.69 | 2.76 | 1.43 | 2.52 | 3.45 |
| CCGATTAACATCACGGCTTTCCCTGATGTTAATCGGGTCTTGATTCGCTTGACGCTGCTG | 2.31 | 3.5 | 2.32 | 2.21 | 3.7 |
| CCGATTAACATCAGGGATCCCCATGATGTTAATCGGGTCTTGATTCGCTTGACGCTGCTG | 7.26 | 4.8 | 3.74 | 9.65 | 4.64 |
| CCGATTAACATCAGGGGGTAGAATGATGTTAATCGGGTCTTGATTCGCTTGACGCTGCTG | 4.45 | 2.63 | 7.1 | 2.13 | 3.38 |
| CCGATTAACATCAAATTCCCAAATGATGTTAATCGGGTCTTGATTCGCTTGACGCTGCTG | 1.72 | 3.62 | 2.55 | 4.57 | 2.31 |
| CCGATTAACATCAGGAGTCCCCATGATGTTAATCGGGTCTTGATTCGCTTGACGCTGCTG | 6.21 | 4.39 | 2.23 | 7.3 | 4.27 |
| CCGATTAACATCAATCGTCCCCCTGATGTTAATCGGGTCTTGATTCGCTTGACGCTGCTG | 5.15 | 4.15 | 6.83 | 2.93 | 4.81 |
| CCGATTAACATCAAATACTTCCCTGATGTTAATCGGGTCTTGATTCGCTTGACGCTGCTG | 2.22 | 3.32 | 2.96 | 2.69 | 4.24 |
| CCGATTAACATCACGGGGTTCCCTGATGTTAATCGGGTCTTGATTCGCTTGACGCTGCTG | 4.82 | 2.58 | 2.51 | 9.28 | 6.02 |
| CCGATTAACATCAAGGAATACCCTGATGTTAATCGGGTCTTGATTCGCTTGACGCTGCTG | 4.85 | 5.51 | 1.33 | 7.24 | 5.58 |
| CCGATTAACATCAGGGGGTGTACTGATGTTAATCGGGTCTTGATTCGCTTGACGCTGCTG | 3.65 | 3.29 | 2.61 | 8.3 | 4.78 |
| CCGATTAACATCAGGGGAGAACCTGATGTTAATCGGGTCTTGATTCGCTTGACGCTGCTG | 6.35 | 4.58 | 5.4 | 5.43 | 5.51 |

Source: article PMC5700166
